# Data reported in article PMC7862700, “An all-to-all approach to the identification of sequence-specific readers for epigenetic DNA modifications on cytosine”.
# What was measured:
# Experiment in all cases: DAPPL (digital affinity profiling via proximity ligation, sequencing); 10 mM Tris-HCl pH 7.5, 50 mM NaCl, 1 mM DTT, 4% glycerol, room temperature, 30 min; GST-TFs on glutathione beads, 16-mer random dsDNA library, 0.1% formaldehyde crosslink after washing; high values mean tight binding
# Conditions in all cases: protein: recombinant; tags: N-terminal GST; dsDNA, one strand shown
# FLI1 = molecular target: T1, FLI1 (Homo sapiens, UniProt Q01543 1-452)
# T1 sequence: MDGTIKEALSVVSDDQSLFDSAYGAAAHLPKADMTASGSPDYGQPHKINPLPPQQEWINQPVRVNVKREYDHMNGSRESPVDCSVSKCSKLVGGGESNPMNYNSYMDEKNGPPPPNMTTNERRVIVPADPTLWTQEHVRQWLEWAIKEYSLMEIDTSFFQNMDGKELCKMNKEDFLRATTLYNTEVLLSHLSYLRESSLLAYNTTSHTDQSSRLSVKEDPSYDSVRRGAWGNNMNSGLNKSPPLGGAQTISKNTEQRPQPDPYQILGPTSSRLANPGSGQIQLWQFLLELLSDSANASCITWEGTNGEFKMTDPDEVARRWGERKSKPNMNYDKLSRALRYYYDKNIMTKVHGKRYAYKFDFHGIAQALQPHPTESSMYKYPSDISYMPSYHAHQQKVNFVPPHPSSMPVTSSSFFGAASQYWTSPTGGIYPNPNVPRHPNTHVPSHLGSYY
# Summary of the method: (§1)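 Each value of binding signal is a hexamer's read frequency for a factor divided by the same hexamer's frequency in the tag-only sample. Barcoded, bead-captured GST fusions of human transcription factors made in yeast were pooled with that sample and incubated with 200 nmole of a random double-stranded 16-mer DNA library in Tris/NaCl/DTT/glycerol buffer at room temperature for 30 min. Washing, 0.1% formaldehyde crosslinking, proximity ligation, PCR and Illumina NextSeq500 sequencing followed.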
# ELK1 = molecular target: T2, ELK1 (Homo sapiens, UniProt P19419 1-428)
# T2 sequence: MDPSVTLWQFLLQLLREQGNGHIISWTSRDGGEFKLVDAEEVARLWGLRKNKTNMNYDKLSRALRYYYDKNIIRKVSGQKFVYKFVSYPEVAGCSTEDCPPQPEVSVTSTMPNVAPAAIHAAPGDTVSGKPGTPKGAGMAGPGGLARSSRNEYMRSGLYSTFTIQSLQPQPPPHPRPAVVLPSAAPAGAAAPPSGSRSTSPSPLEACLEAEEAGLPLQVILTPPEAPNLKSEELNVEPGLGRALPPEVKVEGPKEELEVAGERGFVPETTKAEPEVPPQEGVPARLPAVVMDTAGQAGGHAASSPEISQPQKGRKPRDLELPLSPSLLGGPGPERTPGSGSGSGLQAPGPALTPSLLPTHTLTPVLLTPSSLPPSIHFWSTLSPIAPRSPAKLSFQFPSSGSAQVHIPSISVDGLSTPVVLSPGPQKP
# Summary of the method: as §1
# GABPA = molecular target: T3, GABPA (Homo sapiens, UniProt Q06546 1-454)
# T3 sequence: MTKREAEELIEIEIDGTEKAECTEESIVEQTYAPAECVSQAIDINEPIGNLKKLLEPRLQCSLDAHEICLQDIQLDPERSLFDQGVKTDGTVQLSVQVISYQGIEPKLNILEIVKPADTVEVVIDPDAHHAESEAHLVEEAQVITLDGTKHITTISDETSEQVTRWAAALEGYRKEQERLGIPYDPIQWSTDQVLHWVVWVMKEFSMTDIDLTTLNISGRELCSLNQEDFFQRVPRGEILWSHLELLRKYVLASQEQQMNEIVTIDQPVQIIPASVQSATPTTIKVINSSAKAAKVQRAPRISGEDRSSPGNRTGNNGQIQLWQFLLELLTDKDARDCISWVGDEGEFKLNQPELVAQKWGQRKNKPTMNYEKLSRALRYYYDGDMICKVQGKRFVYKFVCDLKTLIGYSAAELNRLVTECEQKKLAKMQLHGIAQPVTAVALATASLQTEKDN
# Summary of the method: as §1
# ERG = molecular target: T4, ERG (Homo sapiens, UniProt P11308 1-479)
# T4 sequence: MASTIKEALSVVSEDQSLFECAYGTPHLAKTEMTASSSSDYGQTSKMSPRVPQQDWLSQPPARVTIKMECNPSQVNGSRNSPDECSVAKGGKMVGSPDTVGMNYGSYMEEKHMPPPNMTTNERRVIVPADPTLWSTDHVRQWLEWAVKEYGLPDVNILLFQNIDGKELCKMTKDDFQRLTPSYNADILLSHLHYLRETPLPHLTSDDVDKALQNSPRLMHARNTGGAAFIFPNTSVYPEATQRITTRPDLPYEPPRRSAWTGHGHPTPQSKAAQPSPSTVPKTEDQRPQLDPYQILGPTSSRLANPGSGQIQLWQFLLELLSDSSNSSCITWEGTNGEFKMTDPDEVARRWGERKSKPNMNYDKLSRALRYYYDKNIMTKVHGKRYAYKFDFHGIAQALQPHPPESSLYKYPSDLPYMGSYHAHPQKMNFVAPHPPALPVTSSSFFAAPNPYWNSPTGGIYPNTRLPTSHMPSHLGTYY
# Summary of the method: as §1
# ELF1 = ELF1 (Homo sapiens, UniProt P32519 1-619)
# Summary of the method: as §1
# EHF = molecular target: T5, EHF (Homo sapiens, UniProt Q9NZC4 1-300)
# T5 sequence: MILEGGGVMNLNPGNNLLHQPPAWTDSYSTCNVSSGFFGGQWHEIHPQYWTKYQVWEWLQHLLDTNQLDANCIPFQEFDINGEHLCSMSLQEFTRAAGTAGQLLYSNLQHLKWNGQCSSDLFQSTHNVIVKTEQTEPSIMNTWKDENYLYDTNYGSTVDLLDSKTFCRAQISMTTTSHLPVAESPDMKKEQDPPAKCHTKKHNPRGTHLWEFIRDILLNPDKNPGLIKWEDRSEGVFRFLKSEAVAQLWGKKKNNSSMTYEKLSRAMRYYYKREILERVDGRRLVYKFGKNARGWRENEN
# Summary of the method: as §1
# SPI1 = SPI1 (Homo sapiens, UniProt P17947 1-270)
# Summary of the method: as §1
# SPIB = SPIB (Homo sapiens, UniProt Q01892 1-262)
# Summary of the method: as §1
# ELK3 = molecular target: T6, ELK3 (Homo sapiens, UniProt P41970 1-407)
# T6 sequence: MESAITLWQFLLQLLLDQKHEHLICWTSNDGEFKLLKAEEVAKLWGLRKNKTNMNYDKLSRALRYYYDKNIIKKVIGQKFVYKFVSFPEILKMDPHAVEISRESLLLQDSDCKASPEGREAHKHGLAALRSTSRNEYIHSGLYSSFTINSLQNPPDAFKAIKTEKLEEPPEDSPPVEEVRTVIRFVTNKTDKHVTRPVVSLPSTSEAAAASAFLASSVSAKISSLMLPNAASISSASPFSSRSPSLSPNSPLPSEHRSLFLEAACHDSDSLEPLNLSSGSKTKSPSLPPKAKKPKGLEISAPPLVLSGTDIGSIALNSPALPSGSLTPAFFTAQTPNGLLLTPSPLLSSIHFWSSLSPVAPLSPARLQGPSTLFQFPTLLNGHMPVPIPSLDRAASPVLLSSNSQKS
# Summary of the method: as §1
# FEV = molecular target: T7, FEV (Homo sapiens, UniProt Q99581 1-238)
# T7 sequence: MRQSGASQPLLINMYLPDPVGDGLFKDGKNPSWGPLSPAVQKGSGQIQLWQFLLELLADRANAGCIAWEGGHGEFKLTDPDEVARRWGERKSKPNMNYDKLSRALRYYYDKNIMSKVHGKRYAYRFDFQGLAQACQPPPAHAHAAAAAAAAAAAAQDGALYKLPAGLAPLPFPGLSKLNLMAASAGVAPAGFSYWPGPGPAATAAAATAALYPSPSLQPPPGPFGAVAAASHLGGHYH
# Summary of the method: as §1
# ETV5 = ETV5 (Homo sapiens, UniProt P41161 1-510)
# Summary of the method: as §1
# SPIC = molecular target: T8, SPIC (Homo sapiens, UniProt Q8N5J4 1-248)
# T8 sequence: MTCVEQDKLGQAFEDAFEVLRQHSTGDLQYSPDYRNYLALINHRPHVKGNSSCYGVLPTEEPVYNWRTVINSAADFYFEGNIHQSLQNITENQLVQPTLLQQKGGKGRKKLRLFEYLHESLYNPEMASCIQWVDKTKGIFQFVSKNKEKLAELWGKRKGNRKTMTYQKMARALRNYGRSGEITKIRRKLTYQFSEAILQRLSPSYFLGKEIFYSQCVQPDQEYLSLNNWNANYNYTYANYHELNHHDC
# Summary of the method: as §1
# ELF4 = ELF4 (Homo sapiens, UniProt Q99607 1-663)
# Summary of the method: as §1
# ELK4 = molecular target: T9, ELK4 (Homo sapiens, UniProt P28324-2 1-405)
# T9 sequence: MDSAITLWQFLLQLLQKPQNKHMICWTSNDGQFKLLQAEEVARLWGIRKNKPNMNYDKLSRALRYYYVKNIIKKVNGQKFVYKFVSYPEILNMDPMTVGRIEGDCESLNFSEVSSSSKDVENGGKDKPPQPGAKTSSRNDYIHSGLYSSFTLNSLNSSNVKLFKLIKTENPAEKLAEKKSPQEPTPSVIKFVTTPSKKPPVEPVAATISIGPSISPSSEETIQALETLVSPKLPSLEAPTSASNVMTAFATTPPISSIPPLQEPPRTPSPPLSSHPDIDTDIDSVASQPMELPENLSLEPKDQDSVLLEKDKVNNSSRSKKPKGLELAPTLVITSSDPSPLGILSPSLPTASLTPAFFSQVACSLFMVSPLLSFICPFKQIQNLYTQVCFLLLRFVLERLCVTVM
# Summary of the method: as §1
# ETV2 = molecular target: T10, ETV2 (Homo sapiens, UniProt O00321 1-342)
# T10 sequence: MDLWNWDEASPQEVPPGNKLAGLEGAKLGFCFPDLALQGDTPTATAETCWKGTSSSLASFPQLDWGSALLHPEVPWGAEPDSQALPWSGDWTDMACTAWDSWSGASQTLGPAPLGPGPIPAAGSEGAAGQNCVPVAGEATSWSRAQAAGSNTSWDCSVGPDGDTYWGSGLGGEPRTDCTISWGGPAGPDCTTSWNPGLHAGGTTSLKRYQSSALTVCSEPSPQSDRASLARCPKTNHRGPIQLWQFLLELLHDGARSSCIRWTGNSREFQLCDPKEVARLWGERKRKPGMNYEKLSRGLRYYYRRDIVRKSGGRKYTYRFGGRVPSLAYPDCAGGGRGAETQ
# Summary of the method: as §1
# ELF3 = molecular target: T11, ELF3 (Homo sapiens, UniProt P78545 1-371)
# T11 sequence: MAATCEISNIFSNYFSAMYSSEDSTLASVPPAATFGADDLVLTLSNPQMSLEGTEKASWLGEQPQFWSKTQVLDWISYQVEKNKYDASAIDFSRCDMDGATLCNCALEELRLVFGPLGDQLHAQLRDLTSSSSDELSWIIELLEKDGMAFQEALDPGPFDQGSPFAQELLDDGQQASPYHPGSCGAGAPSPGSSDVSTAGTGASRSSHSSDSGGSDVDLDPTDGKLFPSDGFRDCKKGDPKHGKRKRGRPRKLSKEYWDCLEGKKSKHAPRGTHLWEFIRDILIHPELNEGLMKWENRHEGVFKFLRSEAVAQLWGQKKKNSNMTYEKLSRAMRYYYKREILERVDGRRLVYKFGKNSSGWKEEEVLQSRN
# Summary of the method: as §1
# ETV1 = ETV1 (Homo sapiens, UniProt P50549 1-477)
# Summary of the method: as §1
# Sequence of SPIB (Q01892 whole entry): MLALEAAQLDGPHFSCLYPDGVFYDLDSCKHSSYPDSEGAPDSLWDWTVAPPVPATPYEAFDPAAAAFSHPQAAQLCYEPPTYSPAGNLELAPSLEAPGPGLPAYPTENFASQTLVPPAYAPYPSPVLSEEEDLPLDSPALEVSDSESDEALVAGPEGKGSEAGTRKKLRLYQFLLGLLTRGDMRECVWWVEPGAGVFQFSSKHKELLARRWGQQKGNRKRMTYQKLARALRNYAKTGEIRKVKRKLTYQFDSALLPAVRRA
# Sequence of ETV5 (P41161 whole entry): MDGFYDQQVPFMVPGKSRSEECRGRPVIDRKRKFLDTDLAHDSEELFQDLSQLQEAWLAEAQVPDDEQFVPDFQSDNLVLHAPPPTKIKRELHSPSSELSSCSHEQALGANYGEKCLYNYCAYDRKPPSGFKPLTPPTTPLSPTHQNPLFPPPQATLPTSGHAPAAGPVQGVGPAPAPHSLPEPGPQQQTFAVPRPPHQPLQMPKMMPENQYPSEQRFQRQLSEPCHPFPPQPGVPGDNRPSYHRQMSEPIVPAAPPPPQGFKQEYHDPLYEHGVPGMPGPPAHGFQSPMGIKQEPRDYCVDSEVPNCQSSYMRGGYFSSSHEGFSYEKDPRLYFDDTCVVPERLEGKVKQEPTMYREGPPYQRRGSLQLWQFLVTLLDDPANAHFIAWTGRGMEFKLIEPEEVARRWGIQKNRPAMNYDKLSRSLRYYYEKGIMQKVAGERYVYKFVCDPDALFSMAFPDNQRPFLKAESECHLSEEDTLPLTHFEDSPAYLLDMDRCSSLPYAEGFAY
# Sequence of ELF1 (P32519 whole entry): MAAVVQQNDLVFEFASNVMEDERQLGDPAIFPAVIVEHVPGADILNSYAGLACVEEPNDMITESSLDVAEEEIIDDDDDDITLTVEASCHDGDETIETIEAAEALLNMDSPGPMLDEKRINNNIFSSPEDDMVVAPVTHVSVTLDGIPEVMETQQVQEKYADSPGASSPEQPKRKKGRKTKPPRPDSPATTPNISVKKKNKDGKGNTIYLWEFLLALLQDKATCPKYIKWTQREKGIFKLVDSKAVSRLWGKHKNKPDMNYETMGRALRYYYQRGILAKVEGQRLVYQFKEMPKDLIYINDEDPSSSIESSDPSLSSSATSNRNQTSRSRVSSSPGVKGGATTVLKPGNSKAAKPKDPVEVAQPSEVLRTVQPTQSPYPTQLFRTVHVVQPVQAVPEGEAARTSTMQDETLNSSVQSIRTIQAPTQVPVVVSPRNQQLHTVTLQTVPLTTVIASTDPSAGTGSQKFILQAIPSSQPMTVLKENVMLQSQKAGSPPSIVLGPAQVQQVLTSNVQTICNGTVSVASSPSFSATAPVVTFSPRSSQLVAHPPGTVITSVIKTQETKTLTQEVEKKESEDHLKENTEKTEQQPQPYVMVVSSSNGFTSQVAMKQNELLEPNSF
# Sequence of ETV1 (P50549 whole entry): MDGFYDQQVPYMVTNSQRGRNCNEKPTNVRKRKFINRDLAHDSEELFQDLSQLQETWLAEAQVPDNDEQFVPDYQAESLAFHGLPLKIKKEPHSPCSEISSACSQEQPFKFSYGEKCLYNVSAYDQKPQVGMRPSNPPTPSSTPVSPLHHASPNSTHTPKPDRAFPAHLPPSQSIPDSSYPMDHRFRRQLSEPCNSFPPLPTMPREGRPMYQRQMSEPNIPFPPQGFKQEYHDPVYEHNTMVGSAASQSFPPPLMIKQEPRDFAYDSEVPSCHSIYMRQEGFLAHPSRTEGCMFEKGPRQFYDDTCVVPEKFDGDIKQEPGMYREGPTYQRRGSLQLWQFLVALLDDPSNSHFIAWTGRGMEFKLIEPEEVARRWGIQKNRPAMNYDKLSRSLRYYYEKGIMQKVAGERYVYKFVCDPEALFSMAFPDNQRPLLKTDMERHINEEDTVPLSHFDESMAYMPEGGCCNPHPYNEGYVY
# Sequence of ELF4 (Q99607 whole entry): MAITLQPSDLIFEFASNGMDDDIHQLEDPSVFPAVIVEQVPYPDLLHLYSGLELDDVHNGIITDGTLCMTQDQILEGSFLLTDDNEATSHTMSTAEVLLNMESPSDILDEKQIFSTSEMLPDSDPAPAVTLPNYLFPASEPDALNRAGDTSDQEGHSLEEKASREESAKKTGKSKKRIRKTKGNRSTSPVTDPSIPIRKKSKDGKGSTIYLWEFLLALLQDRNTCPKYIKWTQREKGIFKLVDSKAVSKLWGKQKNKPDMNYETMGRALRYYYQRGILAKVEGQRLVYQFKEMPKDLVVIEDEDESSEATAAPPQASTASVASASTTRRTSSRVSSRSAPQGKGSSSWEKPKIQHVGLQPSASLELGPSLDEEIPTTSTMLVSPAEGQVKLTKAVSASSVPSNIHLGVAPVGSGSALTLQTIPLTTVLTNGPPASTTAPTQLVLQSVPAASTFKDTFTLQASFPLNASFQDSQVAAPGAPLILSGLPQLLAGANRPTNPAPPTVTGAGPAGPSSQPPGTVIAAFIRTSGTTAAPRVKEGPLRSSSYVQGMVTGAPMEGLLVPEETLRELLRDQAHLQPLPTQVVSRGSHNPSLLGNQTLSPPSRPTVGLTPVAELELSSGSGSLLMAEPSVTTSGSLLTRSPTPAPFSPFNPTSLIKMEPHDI
Sequence,binding signal (FLI1),binding signal (ELK1),binding signal (GABPA),binding signal (ERG),binding signal (ELF1),binding signal (EHF),binding signal (SPI1),binding signal (SPIB),binding signal (ELK3),binding signal (FEV),binding signal (ETV5),binding signal (SPIC),binding signal (ELF4),binding signal (ELK4),binding signal (ETV2),binding signal (ELF3),binding signal (ETV1)
CTGTGC,"1.09 fold enrichment (6-mer frequency, TF over GST control)","1.18 fold enrichment (6-mer frequency, TF over GST control)","1.12 fold enrichment (6-mer frequency, TF over GST control)","1.11 fold enrichment (6-mer frequency, TF over GST control)","1.14 fold enrichment (6-mer frequency, TF over GST control)","1.02 fold enrichment (6-mer frequency, TF over GST control)","1.02 fold enrichment (6-mer frequency, TF over GST control)","1.13 fold enrichment (6-mer frequency, TF over GST control)","1.09 fold enrichment (6-mer frequency, TF over GST control)","1.03 fold enrichment (6-mer frequency, TF over GST control)","1.17 fold enrichment (6-mer frequency, TF over GST control)","1.27 fold enrichment (6-mer frequency, TF over GST control)","1.21 fold enrichment (6-mer frequency, TF over GST control)","1.12 fold enrichment (6-mer frequency, TF over GST control)","1.25 fold enrichment (6-mer frequency, TF over GST control)","1.08 fold enrichment (6-mer frequency, TF over GST control)","1.12 fold enrichment (6-mer frequency, TF over GST control)"
TGACAC,"1.13 fold enrichment (6-mer frequency, TF over GST control)","1.27 fold enrichment (6-mer frequency, TF over GST control)","1.07 fold enrichment (6-mer frequency, TF over GST control)","1.2 fold enrichment (6-mer frequency, TF over GST control)","1.17 fold enrichment (6-mer frequency, TF over GST control)","1.15 fold enrichment (6-mer frequency, TF over GST control)","1.13 fold enrichment (6-mer frequency, TF over GST control)","1.11 fold enrichment (6-mer frequency, TF over GST control)","1.22 fold enrichment (6-mer frequency, TF over GST control)","1.11 fold enrichment (6-mer frequency, TF over GST control)","1.11 fold enrichment (6-mer frequency, TF over GST control)","1.07 fold enrichment (6-mer frequency, TF over GST control)","1.1 fold enrichment (6-mer frequency, TF over GST control)","1.18 fold enrichment (6-mer frequency, TF over GST control)","1.15 fold enrichment (6-mer frequency, TF over GST control)","1.14 fold enrichment (6-mer frequency, TF over GST control)","1.1 fold enrichment (6-mer frequency, TF over GST control)"
